Most compounds without a hit are left out; they make up all but 1.8% or so of the library.
GLP1R ag: GLP-1 receptor (human) agonism | P43220 | HEK293 GLP-1R CRE-luciferase, luminescence, 4-6 h; cells express a hypersensitive GLP-1R form | Potency, µM (top dose mostly 45.6 µM), inactives show at the top dose activation, most hits filed as activators | 380,000 tested, 0.007% active | AID 624172; note: % of control where 0% means no effect
Target sequence (P43220 whole entry, looked up): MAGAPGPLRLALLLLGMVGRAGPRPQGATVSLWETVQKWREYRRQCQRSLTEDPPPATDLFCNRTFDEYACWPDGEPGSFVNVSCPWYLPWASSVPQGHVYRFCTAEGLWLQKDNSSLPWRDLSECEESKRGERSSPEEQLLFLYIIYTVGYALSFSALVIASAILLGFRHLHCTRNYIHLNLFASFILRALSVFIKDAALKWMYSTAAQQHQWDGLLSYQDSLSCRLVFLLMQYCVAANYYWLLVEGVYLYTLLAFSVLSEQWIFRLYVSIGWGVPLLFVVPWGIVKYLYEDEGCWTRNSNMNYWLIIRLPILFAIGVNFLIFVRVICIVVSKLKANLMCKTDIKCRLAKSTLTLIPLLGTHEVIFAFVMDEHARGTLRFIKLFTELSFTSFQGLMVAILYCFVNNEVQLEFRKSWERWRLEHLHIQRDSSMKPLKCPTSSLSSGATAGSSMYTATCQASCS
Pin1 inh: inhibitors of human Pin1; Q13526; Potency, µM (titrated, usually from 115 µM), without a hit: at the highest dose activity, negative = inhibition, most hits filed as inhibitors; 390,000 tested, 0.009% active; Pin1 FP peptide displacement, HiFluor488, 10 min; active = well fitted inhibition curve with a large enough effect in the polarisation, with a control signal flat, not every such curve was filed as active; inconclusive = small, poorly fitted or top-dose-only effect, or effect the other way, or a change in a side signal; inactive = no such curve, though single readings can be large or run the other way; the % refers to the polarisation; note: % is set by controls: 0 for no effect and ±100 for the full control effect
Target sequence (Q13526 whole entry, looked up): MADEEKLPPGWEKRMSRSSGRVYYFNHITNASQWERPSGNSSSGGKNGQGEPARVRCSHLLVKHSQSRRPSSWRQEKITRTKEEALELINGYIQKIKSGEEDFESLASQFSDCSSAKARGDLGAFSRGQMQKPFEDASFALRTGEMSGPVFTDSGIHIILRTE
Tb PFK inh-1: T. brucei PFK enzyme inhibition; Potency, µM (doses to about 57.5 µM), inactives show at the highest dose activity, negative = inhibition, hits mostly inhibitors; T. brucei PFK, ADP-Glo luminescence; AID 485367; O15648; 330,000 tested, 0.17% active;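 note: 0% = uninhibited 1x PFK enzyme wells and -100% = no-enzyme wells; nearly all actives have a fitted effect of over 60% in size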
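1.25 nM PFK with 0.5 mM F6P and 0.1 mM ATP in 0.1 M TEA pH 8.0, 5 mM MgCl2, incubated 45 min at room temperature; ADP measured by ADP-Glo luminescence; compounds titrated up to 57 uM.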
GLP-1R inv ag: inverse agonists of human GLP-1 receptor; P43220; HEK293 GLP-1R CRE-luciferase, luminescence, 24 h; GLP-1R form is constitutively active; Potency, µM (series often up to 38.3 µM), inactives show at the highest dose activity change, negative = inhibition, hits mostly inhibitors; 410,000 tested, 1.6% active; AID 624417; note: % is set by controls: 0 for no effect and ±100 for the full control effect; nearly all actives have a fitted effect of over 55% in size
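Readout was luciferase luminescence, measured 12 min after detection reagent at room temperature. Beforehand, GLP-1R reporter HEK293 cells had sat 12 h, then received compounds for 24 hr at 37 deg C.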
GLP1R cytotox: cytotoxic in the GLP-1 receptor inverse agonist counter-screen; Potency, µM (titrated, usually from 38.3 µM), for the others: at the highest dose activity change, negative = inhibition, usual class: inhibitors; HEK293 cAMP-luciferase reporter cells, luminescence, 24 h; AID 624418; 410,000 tested, 0.13% active;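 note: loss of luciferase light is scored as toxicity; % is set by controls: 0 for no effect and ±100 for the full control effect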
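Luminescence readout: signal drop marks cytotoxicity. Plated cells grew 12 h at 37 °C, 5% CO2, received 23 nL compound for 24 h, then got luciferase reagent, read after 12 min at RT.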
PGK inhibitor: blocks T. brucei phosphoglycerate kinase; P07378; PGK/GAPDH coupled, Kinase-Glo luminescence, 60 min; Potency, µM (titrated, usually from 57.5 µM), for inactives: top-dose activity change, negative = inhibition, most hits filed as inhibitors; 380,000 tested, 0.043% active; AID 602233; note: % is set by controls: 0 for no effect and ±100 for the full control effect; nearly all actives have a fitted effect of over 60% in size
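Luminescent ATP detection (Kinase-Glo Plus) follows a 60-minute room-temperature incubation, with wells lacking PGK as controls. Buffer: 100 mM TEA (pH 7.6), 5 mM MgCl2, 0.01% Tween-20. Coupling enzyme GAPDH (100 nM final) supplies unstable 1,3-BPG in-well.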
Tb PFK KinaseGlo: Tb phosphofructokinase inhibition, orthogonal luminescence | Tb PFK enzyme, ATP depletion, Kinase-Glo Plus luminescence | Potency, µM (top dose mostly 57.5 µM), inactives show at the top dose inhibition | 1,100 tested, 47% active | shares compounds with Tb PFK inh-1; calls by dose curve; note: nearly all actives have a fitted effect of over 60% in size
Tb PFK inh-2: validation of T. brucei phosphofructokinase inhibitors; shares compounds with Tb PFK inh-1; purified T. brucei PFK, ADP-Glo luminescence, 45 min; Potency, µM (series often up to 57.5 µM), for inactives: at the highest dose activity change, negative = inhibition, actives largely listed as inhibitors; 1,100 tested, 41% active; AID 504637;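 note: plate controls were full PFK enzyme control for no effect and no enzyme control for full effect; nearly all actives have a fitted effect of over 60% in size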
* = called active by the depositor; i = inactive; ? = inconclusive; / = no result given; [ ] = another dose, or the depositor's remark. Unless noted, calls come from the whole dose curve; as a rule, active = well fitted curve in the direction sought with a large enough effect; inconclusive = small, poorly fitted or top-dose-only effect, or another doubt; inactive = no such curve, though single readings can be large; an effect the other way counts as inactive or inconclusive. Potency is the fitted concentration of half-maximal effect.

SMILES	GLP1R ag	Pin1 inh	Tb PFK inh-1	GLP-1R inv ag	GLP1R cytotox	PGK inhibitor	Tb PFK KinaseGlo	Tb PFK inh-2
COc1ccc(CN2CCC(n3nccc3NC(=O)CCOc3ccccc3)CC2)cc1C	-1%	-2%	-4%	?	?	-4%	/	/
N=c1c2c(n(Cc3ccc(Cl)c(Cl)c3)c3c1CCC3)CCCC2	-21%	2%	2%	?	?	3%	/	/
C=C(C(=O)c1ccccc1)C(CC(=O)c1ccccc1)c1ccccc1 (stereo not drawn)	-14%	-1%	0%	?	?	i	/	/
COc1ccc(OC)c(CN2CCC(CNC(=O)Nc3cccc(Cl)c3)CC2)c1	12%	-6%	?	?	-26%	-7%	?	?
CCOC(=O)c1cccc(NC(=O)c2cnc(N3CCCCC3)c3ccccc23)c1	/	6%	/	?	1%	-3%	/	/
CC(=O)c1ccc(NC(=O)N2CCN(c3cccc(Cl)c3)CC2)cc1	-9%	-3%	21µM*	?	-16%	-3%	21µM*	?
CC(C)C1O/C(=N/C(=O)Nc2ccc(Cl)c(Cl)c2)NC1=O (stereo not drawn)	-5%	-1%	9.5µM*	2%	2%	7%	24µM*	27µM*
COc1ccc(N2C(=O)C(Cl)=C(Oc3cccc(OC)c3)C2=O)cc1	4%	-5%	0%	?	?	i	/	/
Oc1ccc(C2=Nn3c(nnc3-c3ccco3)SC2)cc1O	14%	?	7.6µM*	24%	11%	?	?	?
CCOC(=O)c1sc(=S)n(C)c1NC(=O)c1ccccc1	0%	-3%	?	0%	17%	0%	21µM*	?
COc1cccc(NC(=O)c2cc(-c3ccc(C)o3)nc3ccccc23)c1	13%	77%	?	7%	-15%	-11%	?	?
CC(C)N1C(=S)SC(C)(C)C1NO (stereo not drawn)	-21%	-2%	0%	?	?	-4%	/	/
Nc1ccccc1Sc1nc2ccccc2[nH]1	2%	-6%	?	?	?	-5%	17µM*	?
CC1OC(O[C@H]2C[C@@H](O)[C@]3(CO)[C@@H]4C(CC[C@]3(O)C2)[C@@]2(O)CC[C@H](C3=CC(=O)OC3)[C@@]2(C)C[C@H]4O)C(O)C(O)C1O (stereo partly drawn)	-8%	/	/	/	/	/	/	/
O=C(OC1C2CCC1C1CN(CCc3ccccc3)CC12)c1ccccc1 (stereo not drawn)	0%	-3%	1%	?	?	5%	/	/
CCN(CC)CCOC(=O)c1ccc(N/C=C(/C#N)c2nc(-c3cc4ccccc4oc3=O)cs2)cc1	7%	42%	?	28%	-20%	-6%	-25%	?
CC1=Nc2cc(C(=O)NCCc3ccc(Cl)cc3)ccc2Sc2ccc(C)cc21	/	31%	/	?	?	2%	/	/
Cc1ccc(NS(=O)(=O)c2c(F)cc(F)c(Cl)c2F)cc1S(=O)(=O)N1CCOCC1	4%	-5%	-2%	?	10%	i	/	/
O=C(NCc1cccnc1)Nc1ccccc1Cl	2%	-3%	-4%	19%	?	6%	/	/
O=C(Nc1nc2ccccc2s1)c1cccn(Cc2ccccc2)c1=O	/	67%	/	14%	8%	8%	/	/
NC1CCc2cc(O)c(O)cc2C1 (stereo not drawn)	14%	-2%	6.7µM*	10%	-28%	-8%	2.7µM*	2.7µM*
Cc1ccc(OCC(=O)Nc2ccc(Cl)cc2C(=O)c2ccccc2)cc1C	/	-2%	/	10%	4%	-1%	/	/
Cc1c(C(=O)Nc2nc(-c3ccccn3)cs2)oc2ccccc12	0%	-2%	?	?	-22%	0%	19µM*	30µM*
COc1cc(CC(C)N)cc2c1OCO2 (stereo not drawn)	-6%[96 µM]	/	/	/	/	/	/	/
COc1cc(/C=C2\SC(=S)N(NC(=O)c3cccc(O)c3)C2=O)ccc1O	15%	?	-1%	4%	?	-14%	/	/
SMILES	GLP1R ag	Pin1 inh	Tb PFK inh-1	GLP-1R inv ag	GLP1R cytotox	PGK inhibitor	Tb PFK KinaseGlo	Tb PFK inh-2
Cc1cc(C)n2c(=S)[nH]nc2n1	0%	0%	?	2%	9%	-9%	27µM*	?
O=C(O)/C=C\C(=O)Nc1ccc(N2CCN(c3ccc(Cl)c(Cl)c3)CC2)cc1	0%	-5%	?	-57%	-26%	-22%	5.4µM*	11µM*
O=C(CN1CC=C(c2ccccc2)CC1)NC(=O)NCc1ccco1	-8%	-5%	-9%	11%	-3%	i	/	/
C[C@H](CO)N1C[C@H](C)[C@H](CN(C)S(=O)(=O)c2ccc(Cl)cc2)OCc2ccccc2-c2c(n(C)c3ccccc23)C1=O	9%	/	/	?	?	6%	/	/
Fc1ccc(-c2nc3c(-c4ccc(F)cc4)cnn3cc2CCN2CCOCC2)cc1	18%	-4%	-9%	?	8%	8%	/	/
C/C(=C\c1ccc(N(C)C)cc1)[N+](=O)[O-]	-14%	15%	?	?	?	-2%	-24%	?
c1ccc2c(c1)Sc1ccccc1N2C[C@H]1CN2CCC1CC2	-2%	/	/	/	/	/	/	/
Cc1ccc(C(=O)NNC(=O)CNc2cccc(Cl)c2)cc1	-2%	-1%	19µM*	-8%	-12%	-10%	12µM*	24µM*
CCOC(=O)c1c(-c2ccc(OC)cc2)csc1/N=C/C1=C(O)CCCC1=O	-9%	?	?	?	-1%[1.53 µM]	2%	0%	-2%
COC(=O)C1=C(c2ccc(F)cc2OCc2ccccc2)C[C@@H]2CC[C@H]1N2C(=O)NCc1ccccc1Br	1%	4%	-1%	-5%	1%	-1%	/	/
COc1cc2c(cc1OC)CN(c1ccc([N+](=O)[O-])c(C(F)(F)F)c1)CC2	-7%	12%	?	7.9µM*	10µM*	i	?	?
O=C(Nc1cccc(C(F)(F)F)c1)OC1CN2CCC1CC2 (stereo not drawn)	11%	5%	-4%	?	3%	5%	/	/
C[C@H](NC(=O)C1CCN(S(=O)(=O)c2ccccc2)CC1)C(=O)NCc1ccc(Cl)c(Cl)c1	-6%	-4%	27µM*	?	2%	8%	21µM*	?
